Values joined by “and” are separate entries in the source; they are usually repeats but may differ in a detail not shown here. Equal entries are not always repeated. This is part of a sample that, as a whole, favours compounds with a hit. Of some 83,000 tested, about 20% had one in any assay.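 Note: values are percent growth. 100 is the growth of untreated cells, values between 100 and 0 indicate rising inhibition; between -100 and 0 indicates cell death.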 Active and inactive are the calls of the source. How the source made its calls: active means growth percent below 10; inactive means the rest.

In the experiment the test system is HL-60(TB) leukemia. Briefly: NCI-60 one-dose screen, 48 h (100 = growth as untreated, 0 = no growth, -100 = all killed). The conditions noted are these: 10 µM unless noted.
In the case of `O=C1Cc2ccccc2C(=O)N1`, the growth is 67.6% (inactive). As to `COc1ccccc1C(=O)/C=C/c1cc2cccc(OC)c2[nH]c1=O`, the growth was -10.5% (active).

With `CC1(C)CC[C@]2(C(N)=O)CC[C@]3(C)C(=CC[C@@H]4[C@@]5(C)C/C(=C/c6cccnc6)C(=O)C(C)(C)[C@@H]5CC[C@]43C)[C@@H]2C1`, the growth is -24.7% [100 µM] (active).

As to `O=[N+]([O-])c1ccc(C2N(Cc3ccc(Cl)cc3)CCN2Cc2ccc(Cl)cc2)cc1`, the growth was 86.9% (inactive).

Regarding `Cc1cc(NCc2cc(Nc3ccnc4cc(Cl)ccc34)ccc2F)nc(N2CCSCC2)n1`, the growth was -61.4% (active). For `COc1ccc(/C=C(\C#N)c2ccccc2)cc1`, the growth is 95.8% (inactive). On to `CCc1ccccc1NC(=O)/C(C#N)=C/c1ccc(OC)cc1`, for which the growth was 138% (inactive).

`O=C(Nc1ccc(F)cc1F)c1cc(Br)ccc1O`: the growth was -36.2% (active). Then `O=C1/C(=C\c2cn(C(=O)c3ccc(Cl)cc3)c3ccccc23)c2ccccc2N1c1c(Cl)cccc1Cl`, with 103% (inactive); and `CC1=Nc2cnc(Nc3ccc(OCCN4CCCCC4)cc3)nc2Nc2ccccc21`, with 65.1% (inactive); and `CNC(=O)NCC1OC(n2cnc3c(NC(=O)Nc4ccccc4)ncnc32)C(O[Si](C)(C)C(C)(C)C)C1O[Si](C)(C)C(C)(C)C` (centres undefined), with 23.5% (inactive). On to `Nc1n[nH]c2cccc(C#Cc3cccc(C(=O)Nc4cc(C(F)(F)F)cc(C(F)(F)F)c4)c3)c12`, for which the growth is 39.7% (inactive). Consider `Cn1cnc2c1c(=O)n(CCC(=O)Nc1ccc(F)cc1)c(=O)n2C`, for which the growth was 113% (inactive). With `O=C1/C(=C/c2ccc(F)cc2)COc2ccc(O)c(O)c21`, the growth is -17% (active). In the case of `Nc1c2ccccc2nc2ccccc12`, the growth was 21% (inactive) and 9.95% (active) and 47.7% (inactive). With `Cc1cc(=O)[nH]c(N=Nc2c(O)[nH]c3ccccc23)n1`, the growth is 79.8% (inactive). On to `Cc1ccc(NC(=O)Cn2cc(CN3CCN(c4ccnc5cc(Cl)ccc45)CC3)nn2)cc1`, for which the growth is 87% (inactive). As to `Cc1c(C(=O)NCCCc2ccccc2)sc2ncc(-c3ccc(Br)cc3)n12`, the growth is 90.1% (inactive). Consider `CC(=O)Oc1cc(C(C)C)c(OCCN(C)C)cc1C`, for which the growth is 131% (inactive). With `O=S(=O)(NCCNc1nccc(-c2c(-c3cccc(F)c3)nc3occn23)n1)c1cccc2ccccc12`, the growth is 51.9% (inactive). Take `C(=N\OCCc1ccccc1)/c1ccccn1`: the growth was 99.3% (inactive) and 85.5% (inactive). On to `Cc1cc(C(=O)CSc2nc3ccccc3c(=O)[nH]2)c(C)n1C`, for which the growth is 102% (inactive).

In the case of `CSc1nnc(-c2cc3c([nH]c4ccccc43)c(-c3cccc(O)c3)n2)n1-c1ccccc1`, the growth was 7.59% (active). The same measure for `COC(=O)c1cc(=O)nc(N/N=C/c2ccccc2O)s1`: 87.3% (inactive); for `CS(=O)(=O)OCCN(CCOS(C)(=O)=O)c1ccc(/C=N/Nc2ccc([N+](=O)[O-])cc2[N+](=O)[O-])cc1`: 71.6% (inactive). Regarding `N#Cc1cccc(-c2c(-c3ccc4ccccc4c3)oc3ccccc3c2=O)c1`, the growth is 6.17% (active). With `CN(c1ccccc1)c1ccc2c(c1)OCCC21CC1Nc1cnccc1C(=O)O` (centres undefined), the growth is 65.3% (inactive). As for `COc1cc(-c2nn(-c3ccc(NC(=O)NCCCNC(=O)c4ccccc4)cc3)cc2-c2ccncc2)ccc1Cl`, the growth was -0.104% (active). Then `COc1cc(-c2cc(-c3ccc(N(C)C)cc3)nc(N3CCC(O)CC3)c2C#N)cc(OC)c1OC`, with -23.6% (active); and `COc1ccc(N)c(S)c1`, with 93.4% (inactive).

As for `CC(C)(C)OC(=O)N1CCc2c(sc3ncnc(N/N=C/c4cccc(Br)c4)c23)C1`, the growth is 71.8% (inactive). Turning to `CC(C)(C)OC(=O)N1CCCN(CCNc2nccc(-c3c(-c4cccc(O)c4)nc4sccn34)n2)S1(=O)=O`, the growth is 104% (inactive). For `O=C(Nc1ccc(OS(=O)(=O)Cc2ccccc2)cc1)C12CC3CC(CC(C3)C1)C2`, the growth is 60.5% (inactive).

With `O=[N+]([O-])c1ccc(NS(=O)(=O)c2cc(Cl)ccc2Cl)c2ccccc12`, the growth was 33.4% (inactive).

Regarding `Cc1cc(C)nc(NS(=O)(=O)c2ccc(Nc3nc4nc(NCc5ccccc5)nc(-c5ccc(O)cc5)c4c(=O)[nH]3)cc2)n1`, the growth is 1.48% (active). On to `COC(C(=O)[C@@H](O)[C@@H](C)O)[C@@H]1Cc2cc3cc(O[C@H]4C[C@@H](O[C@H]5C[C@@H](O)[C@H](O)C(C)O5)[C@H](O)C(C)O4)c(C)c(O)c3c(O)c2C(=O)[C@H]1O[C@H]1C[C@@H](O[C@H]2C[C@@H](O[C@H]3C[C@@H](O)[C@H](OC)C(C)O3)[C@@H](O)C(C)O2)[C@H](O)C(C)O1` (some centres undefined), for which the growth is -5.47% (active). Turning to `COc1ccc(-c2ccc3cnc4sc(-c5ccc(OC)cc5)nc4c3n2)cc1`, the growth is 95.3% (inactive). As for `O=C(Nc1nc2ccccc2[nH]1)C(=O)Nc1nc2ccccc2[nH]1`, the growth is 99.7% (inactive). In the case of `O=[N+]([O-])c1ccc(N/N=C/c2c(O)ccc3ccccc23)nc1`, the growth is 9.55% (active).

The values are drawn from PubChem BioAssay (NCI).
